Screening results deposited in PubChem by National Center for Advancing Translational Sciences (NCATS).
This is a sample that favours compounds with a hit; in the whole collection about 22% have one here.
LmPK inh: inhibitors of Leishmania mexicana pyruvate kinase; AID 1721; Q27686; Potency, µM (titrated, usually from 57.5 µM), for inactives: top-dose activity change, negative = inhibition, actives largely listed as inhibitors; 290,000 compounds, 0.37% hits; purified LmPK, Kinase-Glo ATP luminescence, 1 h; further: potency means the concentration at half of the fitted maximal effect; on the % scale 0 is the no-effect control and ±100 the full control effect
Target sequence (Q27686 whole entry, looked up): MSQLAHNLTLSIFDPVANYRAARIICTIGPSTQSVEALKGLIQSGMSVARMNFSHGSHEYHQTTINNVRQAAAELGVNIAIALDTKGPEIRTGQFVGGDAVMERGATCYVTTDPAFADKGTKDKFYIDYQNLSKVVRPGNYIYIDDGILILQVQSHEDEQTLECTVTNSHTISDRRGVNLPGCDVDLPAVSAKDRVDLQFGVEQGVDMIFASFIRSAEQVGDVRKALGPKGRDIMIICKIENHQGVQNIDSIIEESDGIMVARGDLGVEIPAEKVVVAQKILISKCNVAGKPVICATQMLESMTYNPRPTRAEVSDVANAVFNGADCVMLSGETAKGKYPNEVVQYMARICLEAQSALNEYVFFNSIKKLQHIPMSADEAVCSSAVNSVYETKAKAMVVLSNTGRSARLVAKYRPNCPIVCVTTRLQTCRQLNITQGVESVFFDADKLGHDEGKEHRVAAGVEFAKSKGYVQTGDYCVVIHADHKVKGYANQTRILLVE
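Pyruvate kinase activity monitored as ATP production (luciferase luminescence). Conditions: 0.1 nM enzyme, 0.5 mM PEP, 0.1 mM ADP, 1 h, RT; normalized against uninhibited and no-enzyme wells.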
Pf growth 48h: inhibits P. falciparum growth in the first generation, 48 h; P. falciparum luciferase growth in erythrocytes, 48 h; Potency, µM (highest dose often 28.7 µM), without a hit: at the highest dose activity change, negative = inhibition, usual class: inhibitors; 310,000 compounds, 5.9% hits; further: potency means the concentration at half of the fitted maximal effect; on the % scale 0 is the no-effect control and ±100 the full control effect
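Erythrocytes infected with P. falciparum carrying an integrated firefly luciferase reporter (2% hematocrit, 0.1% parasitemia final) were exposed to compounds in RPMI 1640 with 0.5% Albumax at 37 C, 5% CO2. Growth inhibition was scored as reduced luminescence.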
Cycloheximide cs: affects cycloheximide protein synthesis inhibition readout, counter-screen; cell reporter, cycloheximide protein synthesis inhibition counterscreen; max response, %; 300,000 compounds, 12% hits; AID 2314; in the data active means max response mostly above about 13%, no sharp cut-off; inactive means mostly below about 14%; further: read at 38.3 µM for the half of the compounds with a filed dose; 0% is about no effect
Shiga toxin inh: blocks Shiga toxin action in Vero cells | Vero cells, Shiga toxin protein synthesis inhibition reporter | AID 2315 | inhibition, % at 38.7 µM | 290,000 compounds, 9.2% hits; in the data active means inhibition mostly above about 28%, no sharp cut-off; inactive means mostly below about 43%; further: 0% is about no effect
Pf growth 96h: P. falciparum growth inhibition at 96 hour, primary screen for plastid delayed-death inhibitors; P. falciparum luciferase reporter growth, 96 h; Potency, µM (series often up to 28.7 µM), inactives show at the highest dose activity change, negative = inhibition, actives largely listed as inhibitors; 320,000 compounds, 6.9% hits; further: potency means the concentration at half of the fitted maximal effect; on the % scale 0 is the no-effect control and ±100 the full control effect
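Delayed-death screen, second-generation endpoint: infected erythrocytes, 2% hematocrit, 0.05% parasitemia final; 96 hours at 37 C, 5% CO2; luciferase detection reagent; luminescence decrease equals reduced growth.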
Numbers without * were called inactive; ? = inconclusive; . = no result shown; ! = not confirmed by another sample; [ ] = another dose, or the depositor's remark. Unless noted, the call rests on the fitted dose curve; in most records, active means well fitted inhibition curve with a large enough effect; inconclusive means small, poorly fitted or top-dose-only effect, or another doubt; inactive means no such curve, though single readings can be large or run the other way.

SMILES	LmPK inh	Pf growth 48h	Cycloheximide cs	Shiga toxin inh	Pf growth 96h
Cc1cccc(OCc2n(CC(=O)OC3CC(C)CCC3C(C)C)c3ccccc3[n+]2C)c1 (stereo not drawn)	3%	2.3µM*	-4	-23	2%
O=S(=O)(c1ccc(Br)s1)N1CCN(c2ccnc3cc(Cl)ccc23)CC1	4%	?	15*	25	?
O=c1[nH]c(=O)c2ncc(-c3ccc(Cl)cc3)nc2[nH]1	3%	9%[5.75 µM]	-4	2	5%[5.75 µM]
Cc1ccc(OCC(=O)Nc2cc(S(=O)(=O)N3CCOCC3)ccc2Cl)c([N+](=O)[O-])n1	3%	78%	2	-3	-1%
O=C(NCc1ccco1)c1cc([N+](=O)[O-])ccc1N1CCOCC1	0%	9%	-2	-9	?
C=CCn1c(SCC(=O)Nc2ccc(F)cc2)nnc1-c1cnccn1	-3%	9%	-1	2	-18%
COc1cc(C2Nc3ccc4ncccc4c3C3=C2C(=O)CCC3)cc(OC)c1OC (stereo not drawn)	-4%	?	2	14	1%
O=C(Cc1cc(=O)[nH][nH]1)N/N=C/C(Cl)=C/c1ccccc1	1%	1.2µM*!	-1	-10	62%
O=C(Nc1ccc(Oc2ccccc2)cc1)C1CC1	0%	-23%	21	71*	-41%[1.15 µM]
O=C(NCCc1csc(-c2ccc(Cl)cc2)n1)c1ccco1	-4%	-1%	22	-2	9%
CC1CCCN(S(=O)(=O)c2cc3c4c(c2)C(C)C(=O)N4CCC3)C1 (stereo not drawn)	9%	-28%	-2	-4	3%
CCc1nc(SCc2ccccc2C)n[nH]1	-3%	-18%	21*	44	6.6µM*
CCN(CC)c1ccc(/C=N/NC(=O)OC(C)(C)C)cc1	6%	10%	34*	85*	18%
COc1ccc(NC(=O)c2cc(C)n(Cc3cccs3)c2C)cc1	-8%	175%	62*	82*	453%
Cc1cc(C)c2sc(N)nc2c1	-2%	3%	-4	8	2%
Cc1ccc(COC(=O)c2nn(-c3ccccc3)nc2N)cc1	2%	-8%	18*	21	3%
Cc1ccc(C)c(NC(=O)NCCN2CCCCC2)c1	0%	-8%	-1	-5	?
COc1ccc(C2C3=C(CC(C)(C)CC3=O)N(C)C3=C2C(=O)CC(C)(C)C3)cc1	-3%	-15%	-3	-8	?
COc1ccc2nc(NC(=O)CSc3nnnn3C3CCCCC3)sc2c1	7%	4%	3	19	-9%
O=C(CN1CCCCC1)Nc1nnc(-c2ccccc2)s1	-3%	-8%	20*	72*	19%
O=C(Cn1ncc2c([nH]c3ccccc32)c1=O)N1CCCCC1	-1%	39%	19	4	18%
COc1ccc(C(=O)Nc2ccnn2C2CCN(Cc3ccccn3)CC2)cc1	0%	28%	-1	-5	53%
O=C1CN(C(=O)c2ccc(Br)o2)C(c2ccccc2)c2cc(F)ccc2N1 (stereo not drawn)	8%	.	-6	-12	12µM*
COCCCC1CCN(C(=O)C2CCC(=O)N(Cc3cccc(F)c3)C2)CC1 (stereo not drawn)	4%	?	10	-3	?
CC(C)[C@H](NC(=O)OC(C)(C)C)C(=O)N1CCC(C(=O)N[C@@H](C)C(=O)Nc2ccc(F)cc2)CC1	-5%	-13%	-2	33	0%
SMILES	LmPK inh	Pf growth 48h	Cycloheximide cs	Shiga toxin inh	Pf growth 96h
COC(=O)c1c(C)[nH]c(C(=O)COc2ccc3ccc(=O)oc3c2)c1C	.	?	.	.	9%
CC1CCN(C(=O)c2ccccc2NC(=O)c2cccc(S(=O)(=O)N(C)C)c2)CC1	-8%	8%	-3	-32	5%
CCOC(=O)c1c(NC(=O)CSc2nnc(C)c(=O)[nH]2)sc2c1CCCC2	1%	13%	-5	-7	.
COC(=O)c1ccc(C23CC4(C2)[C@H](CN(Cc2ccc(-c5ccccc5)cc2)[C@@H]4c2ccccc2)C3c2ccc(Cl)nc2)cc1 (stereo partly drawn)	1%	12µM*	-2	18	?
Cc1[nH]c2ccc(C(=O)NC3CCC(C)CC3)cc2c1C (stereo not drawn)	2%	12%	26*	58*	?
CC(C)N(C(=O)c1nn(C)c2c1CSc1ccccc1-2)C1CCCCC1	-16%	-24%	-1	-3	2.1µM*
O=C(COC(=O)c1cccnc1Cl)Nc1nc(-c2ccccc2)cs1	-3%	60%	14	17	80%
Cc1c(OCC(=O)Nc2cccnc2)ccc2c3c(c(=O)oc12)CCC3	-10%	-23%	20*	23	?
O=C(Cn1cnc2ccc(Br)cc2c1=O)c1cccs1	0%	31%	2	22	49%
CC1(C)CC(=O)C=C(NCC(O)c2ccccc2)C1 (stereo not drawn)	-2%	3%	-3	1	?
Cc1cccc(N(Cc2ccccc2F)S(C)(=O)=O)c1	0%	-18%	-3	-11	9.3µM*
O=C(CCC1COc2ccccc2O1)NCc1ccccc1 (stereo not drawn)	-5%	.	-2	-17	3.7µM*
O=C(NCC1CCCO1)c1onc(CSc2ccc(F)c(F)c2)c1C(=O)O (stereo not drawn)	0%	-15%	-4	-12	45%
CN(C)CCC1(c2ccc(Cl)cc2)Cc2ccccc2C(=O)O1 (stereo not drawn)	.	.	-8	-10	.
Cc1cc(N=Cc2c(O)n(-c3cccc(C(F)(F)F)c3)c(=O)c3ccccc23)no1	1%	?	-3	-4	?
